# Laboratory results reported in ChEMBL document CHEMBL3433997, “St. Jude Leishmania screening dataset” (2016).
# Tests used:
# Format in all cases: functional
# [1] = target: Solute carrier family 2, facilitated glucose transporter member 1 (Homo sapiens) (UniProt P11166); test: ST_JUDE_LEISH: Cytotoxicity at 2uM final concentration against transgenic Leishmania Mexicana promastigotes LmGLUT1 that are glucose transport deficient and complemented with the human glucose transporter GLUT1. Activity is measured by DNA content using SYBR green in vitro
# Solute carrier family 2, facilitated glucose transporter member 1 (Homo sapiens), sequence (P11166 whole entry): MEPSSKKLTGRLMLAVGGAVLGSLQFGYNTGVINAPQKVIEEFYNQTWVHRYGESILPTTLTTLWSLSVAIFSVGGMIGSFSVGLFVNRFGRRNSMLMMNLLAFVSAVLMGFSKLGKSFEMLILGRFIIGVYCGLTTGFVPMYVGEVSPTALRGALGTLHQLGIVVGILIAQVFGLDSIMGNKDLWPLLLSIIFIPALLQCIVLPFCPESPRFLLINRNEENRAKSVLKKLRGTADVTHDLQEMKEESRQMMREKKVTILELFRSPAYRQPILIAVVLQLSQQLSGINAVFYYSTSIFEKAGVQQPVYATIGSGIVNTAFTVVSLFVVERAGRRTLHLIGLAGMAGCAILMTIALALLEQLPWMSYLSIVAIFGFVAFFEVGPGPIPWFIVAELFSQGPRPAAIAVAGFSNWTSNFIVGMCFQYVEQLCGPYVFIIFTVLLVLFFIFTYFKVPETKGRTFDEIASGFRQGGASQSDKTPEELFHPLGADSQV
# [2] = target: Hexose transporter 1 (Plasmodium falciparum) (UniProt O97467); test: ST_JUDE_LEISH: Cytotoxicity at 2uM final concentration against transgenic Leishmania Mexicana promastigotes LmPfHT that are glucose transport deficient and complemented with the Plasmodium falciparum hexose transporter. Activity is measured by DNA content using SYBR green in vitro
# [3] = target: Glucose transporter (Leishmania mexicana) (UniProt O61059); test: ST_JUDE_LEISH: Cytotoxicity at 2uM final concentration against transgenic Leishmania Mexicana promastigotes LmGT2 that are glucose transport deficient and complemented with the L. Mexicana glucose transporter 2. Activity is measured by DNA content using SYBR green in vitro
SMILES,inhibition [1] [%],inhibition [2] [%],inhibition [3] [%]
O=C(Nc1cccc2ccccc12)N1CCC(NS(=O)(=O)c2cccc(C(F)(F)F)c2)CC1,0.57,0.62,0.91
CCCCC(NCC)c1ccc(OCCOc2ccc(C(CCCC)NCC)cc2)cc1 (configuration not stated),81.2,41.5,106
Cc1ccc(Cl)cc1N1CCN(CCCNC(=O)C2CCN(c3nc4ccccc4[nH]3)CC2)CC1,4.49,5.2,5.6
CCNC(=O)Nc1cccc(-c2ccc(-c3nc4cccc(C)c4[nH]3)s2)c1,1.49,1.4,0.03
Oc1ccccc1CCNCC1CCc2ccccc2C1 (configuration not stated),-0.47,-0.01,0.73
O=C(Nc1ccc(Oc2ccccc2)cc1)N(CCN1CCCC1)Cc1ccc(-c2ccc(CN3CCNCC3)cc2)cc1,0.02,1.54,0.38
O=C1Nc2cccc3c2C1(CCCCN1CCC(c2c(-c4ccc(F)cc4)[nH]c4ccccc24)CC1)CCC3 (configuration not stated),5.51,5.23,6.27
O=C(NCCCN1CCN(c2cccc(Cl)c2)CC1)c1ccc(-c2nc3cc(Cl)c(Cl)cc3[nH]2)cc1,11.3,8.6,13.7
CCn1c(-c2nonc2N)nc2c(Cl)ncc(O[C@H](CCN)c3ccccc3F)c21,58.6,48.5,20.2
Cc1cc(-c2ccc(NC(=O)Nc3ccc4nccc(N5CCN(C)CC5)c4c3)cc2C)cc(C)n1,7.15,5.84,8.51
CC(C)(C)c1ccc(CN2CCC(CNC(=O)c3cc(-c4ccccc4C(F)(F)F)cs3)C2)cc1 (configuration not stated),1.63,3.76,1.21
CC(C)N1CCN(C(CN2CCN(CCCOc3cccc(F)c3)CC2)c2ccc(F)cc2)CC1 (configuration not stated),-2.25,-0.57,-1.78
COc1ccc(N(c2nc(-c3cc(Cl)ccc3Cl)cs2)C2CCNC2)cc1 (configuration not stated),4.89,4.65,1.24
O=C(C=Cc1ccc(Cl)c(Cl)c1)NCCCCCN1CCC(CCNC(=O)C(c2ccccc2)c2ccccc2)CC1,3.47,1.79,0.8
Cc1nnsc1C(=O)Nc1cccc(-c2cccc(-c3nc4cc(C(F)(F)F)ccc4[nH]3)c2)c1,6.42,6.2,6.93
CN(CCN1CCCC1)c1nc2cc(-n3cnc4cc(-c5ccc(Cl)cc5)sc4c3=O)ccc2[nH]1,0.93,0.75,1.45
CCOc1ncccc1CN1CCC(N2CCc3cc(NC(=O)c4ccco4)ccc32)C1 (configuration not stated),0.43,-0.71,1.65
N#Cc1ccc2c(c1)CCN(CCC1CCC(NC(=O)/C=C/c3cc(Br)cs3)CC1)CC2 (configuration not stated),5.26,2.93,-0.56
COc1ccccc1N1CCN(C(C(=O)NCc2ccc3c(c2)OCO3)c2ccc3c(c2)OCCCO3)CC1 (configuration not stated),1.2,1.04,3.62
Cc1cccc2nc(-c3cccc(-c4ccc(NC(=O)CN5CCOCC5)cc4)c3)[nH]c12,4.78,4.5,2.97
O=C(c1cccs1)N(Cc1cccc(-c2ccc(CNCCc3ccccc3)cc2)c1)C1CCN(Cc2ccccc2)CC1,9.9,7.55,9.34
CCCCOc1cc2ncc(C(=O)OCC)c(O)c2cc1OCCCC,0.09,0.46,-3.15

SMILES,inhibition [1] [%],inhibition [2] [%],inhibition [3] [%]
CCN1CCC(N(Cc2ccc(-c3ccc(Cl)cc3)cc2)C(=O)Cn2c(CCc3cccc(F)c3F)cc(=O)c3ccccc32)CC1,9.18,5.52,7.94
Cc1ccc(NS(=O)(=O)c2ccc(C(C)N3CCC(N4CCCCC4)CC3)cc2)cc1C (configuration not stated),-2.42,-0.86,0.73
O=C(NC1CCN(CCN2CCc3ccccc3CC2)CC1)c1ccc(-c2ccc(C(F)(F)F)cc2)cc1,5.74,9.69,4.56
CC(C)CSc1cc(C(=O)Nc2cc(Cl)ccc2O)ccn1,-0.74,-0.12,-2.72
FC(F)(F)c1cnc(Sc2nnc(-c3ccco3)o2)c(Cl)c1,17.1,12.9,11.8
Cc1cccc(C(O)CNc2ccnc(Nc3cccc(-c4csc(C)n4)c3)n2)c1 (configuration not stated),3.68,4.04,2.54
Cc1cccc(-n2c(Nc3ccc(C)c(Cl)c3)nc3ccc(S(=O)(=O)NC(C)C(C)C)cc32)c1 (configuration not stated),2.71,1.5,-0.08
O=C(NC1CCN(c2ccnc3cc(Cl)ccc23)C1)c1ccc(F)cc1 (configuration not stated),2.4,2.61,4.18
Cc1ccc2[nH]c3c(NCCN(C)C)ncnc3c2c1,0.53,1.24,-0.07
Cc1ccc(C)c(Sc2ccc(NC(=O)CN3CCN(C(=O)c4ccco4)CC3)cc2)c1,0.6,0.52,0.17
CC(C)(C)CC(C)(C)c1ccc(O)c(CNC2CCCCC2)c1,1.96,2.09,-0.74
Nc1nccc2ccc(-c3ccnc(NCc4cccnc4)n3)cc12,9.29,7.15,11.2
CCc1cc2c(N)nc(N)nc2nc1-c1ccccc1,4.22,3.93,0.81
CC1(C)NC(N)=NC(=N)N1OCC1CCCCC1,-0.1,1.24,0.75
CCN1CCC(N(Cc2ccc(-c3ccc(C(F)(F)F)cc3)cc2)C(=O)Cn2nc(C)c(=O)cc2SCc2ccc(F)cc2)CC1,0.5,0.04,0.46
COc1cc(F)c2ncc(Cl)c([C@@H](O)CN3CCC(NCc4cc5c(cn4)OCCO5)CC3)c2c1,9.42,8.83,5.13
Brc1ccc(Nc2nc3ccccc3nc2Nc2ccc(Br)cc2)cc1,9.39,6.78,9.68
Cc1ccccc1Nc1nc(NCCCO)c2ccccc2n1,13.6,12.5,8.48
COc1ccc(OCCCCON2C(=N)N=C(N)NC2(C)C)cc1,3.18,1.29,2.18
Cn1c(NC(=O)c2ccc(CNC(=O)c3ccc(O)c(-c4ccc(Cl)c(Cl)c4)c3)cc2)nc2ccccc21,4.29,3.37,3.29
O=C(NCCCCN1CCC(c2ccc(-c3ccco3)cc2)CC1)c1ccc(NC(=O)c2ccc(Cl)cc2)cc1,2.25,2.49,-0.22
O=C(NC1CC1)c1ccc(N2CCCC(COc3ccc4c(c3)CCCC4)C2)nc1 (configuration not stated),2.1,1.8,1.93
